For five compounds, Potency, activation and activity change, negative = inhibition results are on record in PubChem BioAssay (NCATS).

Inconclusive results are not listed. Values without a mark were called inactive. Active and inactive are the calls of the source. Calls follow the shape of the dose curve; as a rule, active = well fitted curve in the direction sought with a large enough effect; inconclusive = small, poorly fitted or top-dose-only effect, or another doubt; inactive = no such curve, though single readings can be large; an effect the other way counts as inactive or inconclusive.

For assay [1], the target named is Rap guanine nucleotide exchange factor 3 (Homo sapiens) (UniProt O95398). Put plainly: Confirmatory qHTS for agonist of cAMP-regulated guanine nucleotide exchange factor 3 (EPAC1) (AID 1645881).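 Also: EPAC1 catalysed release of BODIPY-GDP from Rap1B seen as fluorescence loss; 100% = effect of cAMP agonist control; nearly all actives have a fitted effect of over 75% in size.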 A general note: In qHTS, concentration-response curves come from the screen itself.
Assay [2] has as its target Rap guanine nucleotide exchange factor 4 (Homo sapiens) (UniProt Q8WZA2). In words: Confirmatory qHTS for agonist of cAMP-regulated guanine nucleotide exchange factor 4 (EPAC2) (AID 1645884).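 Also: nucleotide exchange releases bodipy-GDP from Rap1 and this lowers its fluorescence; % is scaled to controls: 0 for no effect and ±100 for the full control effect; nearly all actives have a fitted effect of over 65% in size.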
Assay [3] has the same target. Put plainly: Confirmatory qHTS for antagonist of cAMP-regulated guanine nucleotide exchange factor 4 (EPAC2) (AID 1645885). Also: nearly all actives have a fitted effect of over 25% in size. Also: potency is read from the fitted curve at half-maximal effect. As to activity change, negative = inhibition: % is scaled to controls: 0 for no effect and ±100 for the full control effect.
Assay [4] concerns the target Rap guanine nucleotide exchange factor 3 (Homo sapiens) (UniProt O95398). In words: Counterscreen qHTS for agonist of cAMP-regulated guanine nucleotide exchange factor 3 (EPAC1) (AID 1645889). Also: % of control where 0% means no effect; nearly all actives have a fitted effect of over 40% in size. The method, boiled down:
(§1)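 Measured: fluorescence of BODIPY-GDP bound to Rap1B, which falls as exchange proceeds. Conditions include 50 uM competing GDP, 5 and 30 min reads, and a later cAMP challenge for antagonist detection.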
A general note: Counterscreens check selectivity or assay interference.

The target in assay [5] is Tumor susceptibility gene 101 protein (Homo sapiens) (UniProt Q99816). In words: qHTS Assay for Iinhibitors of HIV-1 Budding by Blocking the Interaction of PTAP/TSG101: Hit Validation (AID 651600). Also: nearly all actives have a fitted effect of over 70% in size. Also: potency is read from the fitted curve at half-maximal effect. As to activity change, negative = inhibition: % is scaled to controls: 0 for no effect and ±100 for the full control effect. The method, boiled down: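 Fluorescence polarization binding assay: Tsg101 binding domain (10 uM) mixed with compounds and FITC-labeled PTAP peptide (50 nM) in HEPES pH 7.5, 0.15 M NaCl, 0.01% Tween 20, EDTA, TCEP; 20 min at r.t.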

Assay [6] deals with Rap guanine nucleotide exchange factor 3 (Homo sapiens) (UniProt O95398). Put plainly: Counterscreen qHTS for antagonist of cAMP-regulated guanine nucleotide exchange factor 3 (EPAC1) (AID 1645888).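 Also: fluorescence loss as bound BODIPY-GDP is released from Rap1B; % of control where 0% means no effect.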 The method, boiled down: as §1

Sequence of Rap guanine nucleotide exchange factor 4 (Homo sapiens) (Q8WZA2 whole entry, looked up): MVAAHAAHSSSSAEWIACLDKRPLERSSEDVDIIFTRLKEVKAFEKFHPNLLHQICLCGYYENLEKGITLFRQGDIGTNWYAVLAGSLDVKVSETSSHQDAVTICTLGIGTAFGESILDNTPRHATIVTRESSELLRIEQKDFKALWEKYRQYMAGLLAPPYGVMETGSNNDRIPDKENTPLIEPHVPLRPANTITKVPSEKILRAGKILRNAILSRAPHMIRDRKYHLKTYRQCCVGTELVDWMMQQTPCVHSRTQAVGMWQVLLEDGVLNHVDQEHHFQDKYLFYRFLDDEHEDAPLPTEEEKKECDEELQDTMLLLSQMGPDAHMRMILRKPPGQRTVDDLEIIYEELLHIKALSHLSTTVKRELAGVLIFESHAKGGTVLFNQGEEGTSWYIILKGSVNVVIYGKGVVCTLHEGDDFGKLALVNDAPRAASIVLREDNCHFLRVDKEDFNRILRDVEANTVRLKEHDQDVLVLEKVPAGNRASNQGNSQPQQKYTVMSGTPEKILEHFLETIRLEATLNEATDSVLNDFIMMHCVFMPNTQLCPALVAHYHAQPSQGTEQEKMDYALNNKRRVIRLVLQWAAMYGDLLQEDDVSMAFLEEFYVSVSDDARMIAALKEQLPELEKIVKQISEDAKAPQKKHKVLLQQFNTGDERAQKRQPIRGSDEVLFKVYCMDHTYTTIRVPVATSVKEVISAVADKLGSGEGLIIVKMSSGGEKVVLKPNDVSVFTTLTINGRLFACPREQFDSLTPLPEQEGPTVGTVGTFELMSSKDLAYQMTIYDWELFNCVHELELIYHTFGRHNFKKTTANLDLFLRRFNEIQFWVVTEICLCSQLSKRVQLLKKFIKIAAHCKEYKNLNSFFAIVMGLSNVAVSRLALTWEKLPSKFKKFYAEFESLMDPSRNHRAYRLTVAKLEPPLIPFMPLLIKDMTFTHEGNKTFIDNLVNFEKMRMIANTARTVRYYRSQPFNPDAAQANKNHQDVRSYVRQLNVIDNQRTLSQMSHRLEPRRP
Sequence of Rap guanine nucleotide exchange factor 3 (Homo sapiens) (O95398 whole entry, looked up): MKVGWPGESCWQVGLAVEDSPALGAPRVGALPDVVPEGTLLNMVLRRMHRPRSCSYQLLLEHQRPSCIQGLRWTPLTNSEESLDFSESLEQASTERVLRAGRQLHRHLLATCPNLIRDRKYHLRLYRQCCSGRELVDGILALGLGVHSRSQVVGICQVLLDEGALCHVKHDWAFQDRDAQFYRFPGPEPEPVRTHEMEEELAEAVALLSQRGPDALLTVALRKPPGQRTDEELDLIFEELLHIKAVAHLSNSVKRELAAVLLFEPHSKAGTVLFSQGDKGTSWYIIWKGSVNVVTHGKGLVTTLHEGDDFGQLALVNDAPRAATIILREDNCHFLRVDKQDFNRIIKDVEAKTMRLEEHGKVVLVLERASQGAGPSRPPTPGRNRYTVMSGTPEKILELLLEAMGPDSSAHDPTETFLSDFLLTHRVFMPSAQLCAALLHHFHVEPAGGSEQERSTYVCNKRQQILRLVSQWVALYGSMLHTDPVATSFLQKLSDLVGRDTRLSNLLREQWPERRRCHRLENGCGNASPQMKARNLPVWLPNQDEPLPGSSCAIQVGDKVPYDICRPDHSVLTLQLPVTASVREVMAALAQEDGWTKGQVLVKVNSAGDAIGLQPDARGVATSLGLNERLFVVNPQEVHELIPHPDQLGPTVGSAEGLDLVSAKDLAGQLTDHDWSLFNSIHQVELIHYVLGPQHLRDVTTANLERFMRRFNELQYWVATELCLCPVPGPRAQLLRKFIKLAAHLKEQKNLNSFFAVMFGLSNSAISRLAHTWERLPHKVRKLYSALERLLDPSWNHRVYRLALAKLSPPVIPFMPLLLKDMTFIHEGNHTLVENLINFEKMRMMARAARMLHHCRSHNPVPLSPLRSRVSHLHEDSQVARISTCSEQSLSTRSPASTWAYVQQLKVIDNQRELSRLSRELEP
Sequence of Tumor susceptibility gene 101 protein (Homo sapiens) (Q99816 whole entry, looked up, the tested form may be a part): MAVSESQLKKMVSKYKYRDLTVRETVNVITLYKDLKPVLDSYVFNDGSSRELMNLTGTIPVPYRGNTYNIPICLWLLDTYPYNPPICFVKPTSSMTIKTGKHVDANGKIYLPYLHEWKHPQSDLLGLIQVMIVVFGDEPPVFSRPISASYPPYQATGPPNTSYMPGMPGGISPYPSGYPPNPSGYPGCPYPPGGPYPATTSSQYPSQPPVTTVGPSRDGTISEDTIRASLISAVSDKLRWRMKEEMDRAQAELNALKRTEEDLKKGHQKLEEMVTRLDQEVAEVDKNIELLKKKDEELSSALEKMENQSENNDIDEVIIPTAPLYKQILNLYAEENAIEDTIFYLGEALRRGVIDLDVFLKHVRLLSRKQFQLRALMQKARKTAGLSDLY

`CC(C)(C)c1ccc(S(=O)(=O)NC(=O)C2(C)CCN2C(=O)Cc2ccc(-c3ccccc3)cc2)cc1` (stereo not drawn): the Potency result in assay [1] and in assay [3] was “inactive” throughout. In addition, the activation is -4.75% [at 17.1 µM, percent relative to cAMP agonist control] in assay [2] and 6.27% [at 30.8 µM] in assay [4].

As for `COC(=O)c1cc2c(N)c(C(=O)c3ccc(Cl)cc3)sc2nc1C(OC)OC`, the Potency entry in assay [5], in assay [1] and in assay [3] was “inactive” in each case. The activation is 5.58% [at 17.1 µM, percent relative to cAMP agonist control] in assay [2] and 42.3% [at 30.8 µM] in assay [4]. Further, the activity change, negative = inhibition in assay [6] was -4.3% [at 30.8 µM].

Regarding `CCN(CC)c1nc2ccccc2nc1C(C#N)C(=O)NCCc1ccccc1` (stereo not drawn), the Potency is 6.51 µM (active) in assay [5] and 84.9 µM (active) in assay [3]. Further, the Potency entry in assay [1], in assay [2] and in assay [6] was “inactive” each time.

On to `CCc1ccc2c(c1)NC(=O)C2(C)Cc1ccc(C(F)(F)F)o1` (stereo not drawn), for which the Potency entry in assay [1], in assay [2], in assay [3] and in assay [4] was “inactive” in each case.

Consider `CCC/C=C/c1ccc(CN2C(CC(C)C)C(=O)N(Cc3cn(Cc4ccco4)nn3)CCS2(=O)=O)cc1` (stereo not drawn), for which the Potency result in assay [1], in assay [2], in assay [3] and in assay [4] was “inactive” throughout.
